Our source for the Potency values is PubChem BioAssay (NCATS).

In experiment [1] the target is N-terminal Xaa-Pro-Lys N-methyltransferase 1 (Homo sapiens) (UniProt Q9BV86). The experiment is described as follows: qHTS Assay for Inhibitors of N-terminal methyltransferase 1 (NTMT1): LOPAC validation of the NTMT1 SAHH-coupled ThioGlo3 Assay (AID 1347143). Note: nearly all actives have a fitted effect of over 70% in size. In outline: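 Fluorescence read-out (excitation 340nm, emission 450nm) of SAH-derived thiol, measured via SAHH coupling and ThioGlo3, taken immediately and after a 30 min room-temperature reaction, then normalized to the background read. Enzyme: NTMT1 at 125nM; cofactor SAM 100uM in the added reagent.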
Sequence of N-terminal Xaa-Pro-Lys N-methyltransferase 1 (Homo sapiens) (Q9BV86 whole entry, looked up): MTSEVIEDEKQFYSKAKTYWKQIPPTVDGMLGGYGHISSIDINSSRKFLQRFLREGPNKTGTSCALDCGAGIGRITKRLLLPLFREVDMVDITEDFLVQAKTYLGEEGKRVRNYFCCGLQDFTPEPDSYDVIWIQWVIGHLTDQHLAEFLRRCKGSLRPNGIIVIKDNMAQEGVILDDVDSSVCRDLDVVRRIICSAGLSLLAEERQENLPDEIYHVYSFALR

The test system of experiment [2] is Zika virus NS2B-NS3 protease (unlinked). The experiment is described as follows: Optimization of GU AMC qHTS for Zika virus inhibitors: Unlinked NS2B-NS3 protease assay (AID 1347151). Note: nearly all actives have a fitted effect of over 80% in size. Note: potency is the fitted concentration of half-maximal effect. In outline: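 Unlinked protease (25 nM final); buffer 10 mM Tris-HCl pH 8.0 + 0.01% Tween 20; AMC substrate; 15 min RT, dark; Δfluorescence normalized to no-inhibitor/no-enzyme controls; 4-parameter Hill fit.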

Experiment [3] can be described thus: qHTS of pediatric cancer cell lines to identify multiple opportunities for drug repurposing: Confirmatory screen for DAOY cells (AID 1347114). Note: nearly all actives have a fitted effect of over 65% in size. Note: potency is the fitted concentration of half-maximal effect. In outline:
(§1)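 Viability measured as metabolically active cells via CellTiter-Glo luminescence following 48 hours of compound exposure, 11-point dilutions in confirmatory testing. 500-1,000 cells/well plated 5 hours before dosing; controls were DMSO and 2.3 µM bortezomib.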
For orientation: Quantitative high-throughput screening tests each substance at several concentrations.

Experiment [4] in a line: qHTS of pediatric cancer cell lines to identify multiple opportunities for drug repurposing: Confirmatory screen for BT-37 cells (AID 1347117). Note: potency is the fitted concentration of half-maximal effect; nearly all actives have a fitted effect of over 55% in size. In outline: (§2)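 Cells (500-1,000/well) in growth media were settled 5 h at 37 degrees C, then given compounds for 48 h. Viability was read as CellTiter-Glo luminescence. Primary runs used MIPE at 11 points (0.78 nM-46 µM) and NPC at 8 points (0.59 nM-46 µM); follow-ups used 11 points.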

Experiment [5] can be described thus: qHTS of pediatric cancer cell lines to identify multiple opportunities for drug repurposing: Confirmatory screen for TC32 cells (AID 1347118).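 Note: potency is the fitted concentration of half-maximal effect; cells exposed to compound for 48 h before the read; nearly all actives have a fitted effect of over 65% in size.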 An outline of the steps:
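qHTS, TC32, 48 h drug treatment, CellTiter-Glo luminescence as a proxy for metabolically active cells; primary top concentration 46 µM (MIPE 11-pt, NPC 8-pt); confirmatory 11-pt.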

Experiment [6] can be described thus: qHTS of pediatric cancer cell lines to identify multiple opportunities for drug repurposing: Confirmatory screen for control Hh wild type fibroblast cells (AID 1347121). Note: nearly all actives have a fitted effect of over 70% in size. In outline:
as §2

The nature of experiment [7]: qHTS of pediatric cancer cell lines to identify multiple opportunities for drug repurposing: Confirmatory screen for Rh41 cells (AID 1347123).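 Note: potency is the fitted concentration of half-maximal effect; 48 h compound exposure; nearly all actives have a fitted effect of over 60% in size.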 An outline of the steps:
as §2

Experiment [8] can be described thus: qHTS of pediatric cancer cell lines to identify multiple opportunities for drug repurposing: Confirmatory screen for RD cells (AID 1347124).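 Note: potency is the fitted concentration of half-maximal effect; cells exposed to compound for 48 h before viability readout; nearly all actives have a fitted effect of over 65% in size.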 An outline of the steps:
as §2

Experiment [9] is described as follows: qHTS of pediatric cancer cell lines to identify multiple opportunities for drug repurposing: Confirmatory screen for Rh18 cells (AID 1347125). Note: nearly all actives have a fitted effect of over 55% in size. Note: potency is the fitted concentration of half-maximal effect. An outline of the steps:
as §2

Experiment [10] is described as follows: qHTS of pediatric cancer cell lines to identify multiple opportunities for drug repurposing: Confirmatory screen for Rh30 cells (AID 1347126). Note: potency is the fitted concentration of half-maximal effect; nearly all actives have a fitted effect of over 55% in size. In outline: as §2
A short description of experiment [11]: qHTS of pediatric cancer cell lines to identify multiple opportunities for drug repurposing: Confirmatory screen for NB-EBc1 cells (AID 1347115).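 Note: potency is the fitted concentration of half-maximal effect; cells exposed to compound for 48 h before the viability read; nearly all actives have a fitted effect of over 45% in size.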 In outline:
as §2

Experiment [12] in a line: qHTS of pediatric cancer cell lines to identify multiple opportunities for drug repurposing: Confirmatory screen for SJ-GBM2 cells (AID 1347116). Note: potency is the fitted concentration of half-maximal effect; nearly all actives have a fitted effect of over 60% in size. An outline of the steps: as §1
The nature of experiment [13]: qHTS of pediatric cancer cell lines to identify multiple opportunities for drug repurposing: Confirmatory screen for MG 63 (6-TG R) cells (AID 1347119). Note: potency is the fitted concentration of half-maximal effect; nearly all actives have a fitted effect of over 55% in size. In outline: as §2
The nature of experiment [14]: qHTS of pediatric cancer cell lines to identify multiple opportunities for drug repurposing: Confirmatory screen for Saos-2 cells (AID 1347127). Note: potency is the fitted concentration of half-maximal effect; nearly all actives have a fitted effect of over 60% in size. In outline:
as §2

Experiment [15] can be described thus: qHTS of pediatric cancer cell lines to identify multiple opportunities for drug repurposing: Confirmatory screen for OHS-50 cells (AID 1347128). In outline:
as §2

Experiment [16] addresses Furin (Homo sapiens) (UniProt P09958). The experiment can be described thus: Furin counterscreen qHTS for Zika virus inhibitors (AID 1347149). Note: potency is the fitted concentration of half-maximal effect; nearly all actives have a fitted effect of over 70% in size. In outline:
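Fluorogenic cleavage of BOC-RVRR-AMC (2 microM final, Km ~15 µM) was monitored (ex 340, em 450 nm) at 37C after 15 min RT preincubation of 5 nM furin with compounds in HEPES pH 7.0 buffer with CaCl2 and Triton X-100. Percent inhibition was fitted to a 4-parameter Hill curve.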
(The purpose of a counterscreen is to sort out artefacts and off-target activity.)

Experiment [17] relates to Zika virus NS2B-NS3 protease (linked construct). The experiment can be described thus: Confirmatory screen NINDS AMC qHTS for Zika virus inhibitors (AID 1347152). Note: nearly all actives have a fitted effect of over 70% in size. Note: potency is the fitted concentration of half-maximal effect. In outline:
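Enzyme (1 nM, linked construct) was preincubated with compound for 15 minutes at room temperature in 10 mM Tris-HCl pH 8.0 with 0.01% Tween 20. Bz-Nle-Lys-Arg-Arg-AMC was then added to 10 microM, and AMC fluorescence was recorded immediately and after 15 minutes.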

Experiment [18] deals with Zika virus NS2B-NS3 protease (unlinked complex). The experiment is described as follows: Confirmatory screen GU AMC qHTS for Zika virus inhibitors (AID 1347153). Note: nearly all actives have a fitted effect of over 70% in size. In outline:
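Fluorescence change (ex 340/em 450 nm) over 15 min, ~20% substrate conversion, normalized to no-inhibitor and no-enzyme controls, then Hill-fitted. Unlinked protease at 25 nM; AMC peptide 10 µM.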

Inconclusive results are not listed. Calls of active or inactive are those of the source. Calls come from the whole dose curve; as a rule, active = well fitted curve in the direction sought with a large enough effect; inconclusive = small, poorly fitted or top-dose-only effect, or another doubt; inactive = no such curve, though single readings can be large; an effect the other way counts as inactive or inconclusive.

Sequence of Furin (Homo sapiens) (P09958 whole entry, looked up): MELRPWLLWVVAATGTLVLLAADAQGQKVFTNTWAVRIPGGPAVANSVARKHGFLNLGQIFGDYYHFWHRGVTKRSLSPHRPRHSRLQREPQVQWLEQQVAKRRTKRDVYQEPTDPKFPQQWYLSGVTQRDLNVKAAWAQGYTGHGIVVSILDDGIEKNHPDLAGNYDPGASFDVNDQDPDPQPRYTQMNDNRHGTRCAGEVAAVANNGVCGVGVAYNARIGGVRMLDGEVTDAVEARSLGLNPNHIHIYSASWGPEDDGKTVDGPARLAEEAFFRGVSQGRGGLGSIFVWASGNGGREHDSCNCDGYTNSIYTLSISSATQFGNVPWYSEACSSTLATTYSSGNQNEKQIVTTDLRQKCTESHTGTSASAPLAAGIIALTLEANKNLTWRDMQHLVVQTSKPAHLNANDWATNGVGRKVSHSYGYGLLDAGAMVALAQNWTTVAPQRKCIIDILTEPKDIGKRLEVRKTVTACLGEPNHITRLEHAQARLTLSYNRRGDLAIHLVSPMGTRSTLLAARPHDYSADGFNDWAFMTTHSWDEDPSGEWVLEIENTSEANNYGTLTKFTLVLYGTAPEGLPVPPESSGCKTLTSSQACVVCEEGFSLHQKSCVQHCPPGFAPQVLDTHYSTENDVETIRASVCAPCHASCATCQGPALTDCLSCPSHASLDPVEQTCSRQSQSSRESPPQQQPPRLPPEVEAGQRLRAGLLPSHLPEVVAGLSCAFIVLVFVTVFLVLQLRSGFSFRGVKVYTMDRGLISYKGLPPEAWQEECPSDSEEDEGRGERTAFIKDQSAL

As for `COc1ccccc1N1CCNCC1`, the Potency result in experiment [1] and in [2] was “inactive” each time.

As for `C[C@@H]1[C@@H](C(=O)C[C@H]2O[C@@H]3O[C@]4(C)CC[C@@H]5[C@H](C)CC[C@@H]([C@H]2C)[C@@]35OO4)O[C@@H]2O[C@]3(C)CC[C@H]4[C@H](C)CC[C@@H]1[C@@]24OO3`, the Potency entry in experiment [3], in experiment [6] and in [9] was “inactive” throughout. Also, the Potency in experiment [4] is 1.65 µM (active); in experiment [5], 9.27 µM (active); in experiment [7] it was 0.928 µM (active); in experiment [8] it was 0.737 µM (active); in [10] it was 13.1 µM (active).

For `O=c1[nH]c2ccccc2n1CCCN1CCC(n2c(=O)[nH]c3cc(Cl)ccc32)CC1`, the Potency in experiment [3] is 23.3 µM (active); in [11], 16.5 µM (active); in experiment [12], 13.1 µM (active); in experiment [4] it was 8.27 µM (active); in experiment [5], 3.29 µM (active); in experiment [13] it was 6.57 µM (active). Moreover, the Potency is 16.5 µM (active) in experiment [7]; 9.27 µM (active) in [9]; 7.37 µM (active) in experiment [10]; 10.4 µM (active) in experiment [14]; 13.1 µM (active) in experiment [15]. Further, the Potency entry in [1] and in experiment [2] was “inactive” in each case.

For `Nc1ccncc1`, the Potency result in experiment [1] and in experiment [2] was “inactive” in each case.

Turning to `CCN(C(C)=O)c1cccc(-c2ccnc3c(C#N)cnn23)c1`, the Potency was 24.1 µM (active) in experiment [16] and 27.1 µM (active) in [17].

On to `NCC(O)c1ccc(O)cc1` (configuration not stated), for which the Potency entry in [1] and in [2] was “inactive” each time.

As for `CC(=O)[C@H]1CC[C@H]2[C@@H]3CC[C@H]4C[C@](C)(O)CC[C@]4(C)[C@H]3CC[C@]12C`, the Potency result in experiment [1] and in experiment [2] was “inactive” throughout.

Take `Cc1cccc(C)c1NC(=O)CN1CCCC1=O`: the Potency result in experiment [1] and in experiment [2] was “inactive” each time.

Consider `CN1C[C@H](CNC(=O)OCc2ccccc2)C[C@@H]2c3cccc4c3c(cn4C)C[C@H]21`, for which the Potency in experiment [2] was 23.8 µM (active). The Potency entry in [17] and in experiment [18] was “inactive” throughout.

`N[C@@H](Cc1ccc(Oc2cc(I)c(O)c(I)c2)c(I)c1)C(=O)O`: in experiment [16], the Potency was 30.4 µM (active).
